Source: PubChem BioAssay (several laboratories)
AMPAR-TARP mod: GluA2-stargazin AMPA receptor complex modulation. hit rate 3.5% among 40,000. O88602+P19491. calls only at 30 µM. HEK293 GluA2+stargazin, membrane potential dye (FDSS), glutamate EC50; hits were called plate by plate, in both directions;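 active means any of four per-well response measures lying three or more SD from its plate-wide compound average, in either direction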
GIRK2 act: Activates human GIRK2-containing potassium channels. 34,000 tested, under 10 active. activation (% efficacy), % for hits at 37.5 µM. AID 1259324. HEK293 GIRK2/NPY4 cells, thallium flux fluorescence;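 active means primary screen hit, no activity in plain HEK293 cells, and in GIRK2-only cells above 5% efficacy rising with concentration; inactive means the rest, including fluorescent compounds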;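 further: efficacy is normalized control-subtracted fluorescence 15 s after thallium addition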
Target sequence (P48051 whole entry, looked up): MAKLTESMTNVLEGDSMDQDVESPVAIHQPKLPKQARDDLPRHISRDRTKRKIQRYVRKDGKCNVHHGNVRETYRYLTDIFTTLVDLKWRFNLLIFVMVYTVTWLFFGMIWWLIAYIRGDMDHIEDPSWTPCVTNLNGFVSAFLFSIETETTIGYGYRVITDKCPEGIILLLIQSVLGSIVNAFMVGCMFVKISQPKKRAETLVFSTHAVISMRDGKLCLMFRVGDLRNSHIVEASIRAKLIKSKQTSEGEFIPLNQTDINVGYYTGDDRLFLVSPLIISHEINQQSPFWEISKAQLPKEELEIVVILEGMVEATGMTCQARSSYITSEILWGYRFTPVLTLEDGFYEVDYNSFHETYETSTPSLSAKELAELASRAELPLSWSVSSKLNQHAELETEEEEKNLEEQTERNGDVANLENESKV
* marks the source's active call; other numbers are inactive results; i = inactive; . = not tested or not shown; + = active, no number. The full list was thinned out, with hits kept by preference.

SMILES | AMPAR-TARP mod | GIRK2 act
Cc1cc(C)c2c(n1)nn1c(NC(C)c3ccccc3)cc(C)nc21 (configuration not stated) | i | i
O=c1cc(-c2ccc(F)cc2)ncn1CCN1CCCCC1 | i | i
O=C(Cc1cc(-c2ccc3c(c2)OCO3)on1)NCc1ccc2c(c1)OCO2 | i | i
Cn1c(=O)c2c(nc(CN3CCN(c4ccc(F)cc4)CC3)n2CC(=O)C(C)(C)C)n(C)c1=O | i | i
O=C(NCCC1=CCCCC1)C(=O)NCC1CCN(c2ncccn2)CC1 | i | i
Cc1cc(O)c(C(c2cccc(O)c2)c2c(O)cc(C)n(C)c2=O)c(=O)n1C | i | i
Cc1cc(C)cc(C(=O)NCC2(c3ccccc3)CCOCC2)c1 | i | i
O=C(CCCS(=O)(=O)c1ccccc1)Nc1nc2ccc([N+](=O)[O-])cc2s1 | + | i
CC1(C)C(=O)NCCN1C(=O)c1ccco1 | + | i
CC(=O)c1ccc(N2CCN(C(=O)CCc3nnc4n(CCc5ccccc5)c(=O)c5ccccc5n34)CC2)cc1 | i | .
O=C(Nc1ccccc1)c1cccc2nc3ccccc3nc12 | + | .
Cn1c(=O)c2c(NCCc3ccc(S(N)(=O)=O)cc3)ccnc2n(C)c1=O | + | i
CCOc1ccc(C(=O)NC2CNC(=O)C2)cc1OCC (configuration not stated) | . | i
Cc1oc(-c2ccccc2)nc1COC(=O)c1nnn(-c2ccc(Cl)cc2)c1C | i | .
CCCCOc1ccc(S(=O)(=O)NCCOc2ccc(-c3ccc(OC)cc3)nn2)cc1 | i | i
O=C(NCC(O)(c1ccco1)C1CC1)Nc1ccccc1C(F)(F)F (configuration not stated) | i | i
COc1ccc(/C=C2\SC(=S)N(c3cccc(C)c3C)C2=O)cc1OC | i | .
CC(C)CCn1c(C2CC(=O)N(Cc3ccccc3)C2)nc2ccccc21 (configuration not stated) | + | .
O=S(=O)(N1CCOCC1)n1c(Cc2ccccc2)nc2ccccc21 | + | i
CCCOc1ccc(S(=O)(=O)NCC2CCN(C3CCCC3)CC2)cc1 | + | i
CC(=O)Nc1ccc(NC(=O)C(=O)NC2CCCCCC2)cc1 | . | i
O=C(NCCOc1ccc(F)cc1)c1ccc([N+](=O)[O-])cc1 | i | i
COCC(=O)N1CCCc2ccc(NC(=O)Cc3ccccc3Cl)cc21 | i | i
COc1ccc(OC)c(S(=O)(=O)Nc2ccc(N3CCCCC3=O)cc2)c1 | i | i
COc1nn(C)cc1-c1nnc(SCC(=O)Nc2ccc(C)c(Cl)c2)n1C | i | i
SMILES | AMPAR-TARP mod | GIRK2 act
Cc1ccc(C(=O)Nc2ccc(S(C)(=O)=O)cc2)cc1S(=O)(=O)N1CCCC1 | i | i
Cc1cc(NCC2CCCO2)n2nc(C(F)(F)F)c(-c3ccccc3)c2n1 (configuration not stated) | i | i
O=C1Cc2cc(NC(=O)NCc3cccs3)ccc2N1 | i | i
COC(=O)c1sccc1S(=O)(=O)N(CC(=O)Nc1ccc(OC)cc1)c1ccc(Cl)cc1 | + | i
O=C(NCCC(O)c1ccccc1)c1ccccc1Cl (configuration not stated) | i | i
COc1ccc(CCS(=O)(=O)NCC2CCN(C(=O)c3ccccc3F)CC2)cc1 | + | i
CCSc1ccccc1C(=O)N1CCN(c2ncnc3c2nnn3-c2ccc(OC)cc2)CC1 | + | .
COC(=O)c1sccc1S(=O)(=O)N(CC(=O)Nc1ccccc1OC)c1ccc(Cl)cc1 | + | .
Cn1c(=O)[nH]c(=O)c2c1nc(NNC=O)n2Cc1ccccc1 | i | .
CCOc1ccc(-n2nnnc2SC(C)C(=O)Nc2cccc(C(C)=O)c2)cc1 (configuration not stated) | + | .
COc1cccc(C(CNC(=O)COc2ccccc2)N2CCOCC2)c1 (configuration not stated) | + | i
Cc1ccc(OCC(=O)N2CCN(c3ccc4nncn4n3)CC2)cc1C | i | i
CC(O)(CNC(=O)C(=O)Nc1ccon1)C1CC1 (configuration not stated) | i | i
Cc1cc(NC(=O)Cn2cnc(-c3ccc(Cl)cc3)cc2=O)sn1 | i | i
COc1ccc(CCn2cnc3c([nH]c4ccc(C)cc43)c2=O)cc1OC | . | i
Cc1ccc(NC(=O)N2CCC3(CC2)NC(=O)N(Cc2ccc(Cl)cc2)C3=O)cc1F | + | i
NS(=O)(=O)c1ccc(NS(=O)(=O)c2ccc(NC(=O)C3CCCCC3)cc2)cc1 | i | i
COc1ccc(-c2nnc(NC(=O)c3ccc(Cl)cc3Cl)o2)cc1OC | i | i
O=C(Nc1cccnc1)c1ccc(S(=O)(=O)NC2CCCC2)cc1 | i | i
Cc1ccc(S(=O)(=O)Nc2nc(CCC(=O)Nc3cccc(Cl)c3)cs2)cc1 | + | i
COc1ccccc1CNC(=O)CCc1csc(NC(=O)c2ccc(F)cc2)n1 | i | i
COC(=O)c1ccc(NC(=O)c2nnn(-c3ccccc3)c2C)cc1 | i | i
COc1cccc(-c2nnc3ccc(OCCNC(=O)NC4CCCCC4)nn23)c1 | + | i
COc1ccc(S(=O)(=O)CCCC(=O)Nc2nc3ccc([N+](=O)[O-])cc3s2)cc1 | + | i
O=S(=O)(NCCCN1CCOCC1)c1cccc2cnccc12 | i | i
SMILES | AMPAR-TARP mod | GIRK2 act
CC(C)CCNC(=O)CCCCn1c(=O)c2ccccc2n(CC(=O)NCc2ccccc2)c1=O | + | .
COc1ccc(CCNC(=O)NC2CNC(=O)C2)cc1 (configuration not stated) | . | i
CCOC(=O)Nc1ccc2c(c1)NC(=O)C(C)(C)CO2 | i | i
O=C(Nc1ccc(CC(=O)N2CCC(O)CC2)cc1)c1cc(-c2ccco2)on1 | . | i
N#CCOc1ccc2c(c1)O/C(=C\c1c(Cl)cccc1Cl)C2=O | i | .
CC1CC(=O)N(Cc2ccc(F)cc2)c2ccccc2N1 (configuration not stated) | i | i
COc1ccc(F)cc1S(=O)(=O)Nc1cccc(-c2ccc(=O)n(C)n2)c1 | + | i
O=C(CSc1ccc(NC(=O)c2ccccc2)nn1)NCC1CCCO1 (configuration not stated) | i | i
O=C(NCC1CCN(c2ncccn2)CC1)c1c(F)cccc1F | i | i
Cc1cc(N2CCOCC2)nc(N2CCN(C(=O)c3cnccn3)CC2)n1 | + | i
Cc1cn2c3c(=O)[nH]c(=O)n(C)c3nc2n1CCCN1CCOCC1 | + | i
COc1ccc(Nc2cc(C)nc(NCCNC(=O)COc3nccc(C)n3)n2)cc1 | i | i
CC(C)OCCCNc1nc2c(c(=O)[nH]c(=O)n2C)n1Cc1ccc(F)cc1 | i | i
CSc1cccc(NC(=O)N2CCN(c3cc(-n4ccnc4)ncn3)CC2)c1 | i | i
COc1cccc(N2CC(c3nc4ccccc4n3Cc3ccccc3Cl)CC2=O)c1 (configuration not stated) | + | .
O=C(CC1SC(=O)N(Cc2ccccc2)C1=O)Nc1ccc([N+](=O)[O-])cc1 (configuration not stated) | + | i
O=C(CSc1ccc(NC(=O)c2ccco2)nn1)NCc1ccccc1Cl | + | i
CCOc1ccccc1-n1nnnc1SCC(=O)Nc1cccc(Cl)c1 | i | i
CCCCN1CC(c2nc3ccccc3n2Cc2ccccc2)CC1=O (configuration not stated) | i | .
O=C(NCCC(O)c1cccs1)c1ccc(Cl)c(Cl)c1 (configuration not stated) | i | i
CC1=C(C(=O)OCc2ccccc2)C(c2ccccc2OCc2ccccc2)NC(=O)N1 (configuration not stated) | i | .
CSc1ncccc1C(=O)N1CCC(CNC(=O)c2ccccc2Br)CC1 | i | i
COc1ccc2nc(NC(=O)NC34CC5CC(CC(C5)C3)C4)sc2c1 | i | i
Cc1cc(C)n(-c2nc3c(c(=O)n2CC(=O)NCc2ccco2)CCCC3)n1 | + | i
